“And” between values parts separate entries of the source, which are not always exact repeats. Equal values may be shown once. About 83,000 compounds went through this panel and 20% of them were active in at least one assay; those are over-represented in the sample as a whole.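 Percent growth is the endpoint: 0 to 100 indicates growth inhibition (40 means 60% inhibition), 0 means no net growth, and negative values indicate cell death.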 Unmarked numbers belong to inactive results. The source made the active and inactive calls. How the source made its calls: active means growth percent below 10; inactive means the rest.
system: MDA-MB-468 breast; experiment: NCI-60 one-dose screen, 48 h (100 = growth as untreated, 0 = no growth, -100 = all killed); details: 10 µM unless noted

Structure (SMILES)	growth
CCCc1cc(NC)nc(S(=O)(=O)CC)n1	119%
Cn1c(C#N)ccc1-c1ccc(F)c(NC(=O)c2ccc(F)cc2)c1	35.6%
CC(=O)C[n+]1ccccc1Sc1ccc(Cl)cc1	97.3%
COc1cc(/C=C(/c2ccccc2)[N+](=O)[O-])c(OC)c2c1OCO2	-81.4% (active)
O=C(O)CC1=CCCCC1	102%
c1ccc2c(c1)Oc1cccnc1-n1nccc1-2	94.7%
CC1CCCc2sc3nc(NNC(=O)c4cnccn4)n(-c4ccccc4)c(=O)c3c21 (centres undefined)	-31.8% (active) and -42.9% (active)
N=C(N)c1ccc(-c2ccc(-c3ccccc3)o2)o1	14.3%
COc1cccc(C2=NN3C(C2)c2cc(Br)cc(OC)c2OC32CCN(Cc3ccccc3)CC2)c1 (centres undefined)	96.4%
NC1=CC(=O)C(=O)c2ccccc21	86.8%
CNC(=O)c1cc(Oc2ccc3nc(NC(=O)Nc4ccc(N5CCC(N(C)C)CC5)cc4)sc3c2)ccn1	76.3%
CC1CN(CCCOC(=O)Nc2ccc(Cl)cc2)CCN1C(C)(C)C (centres undefined)	104%
O=C(Oc1cccc2ccccc12)Oc1cccc2ccccc12	117%
CN(C)CCOC(=O)Nc1ccc(Cl)cc1	104%
O=C(Nc1ncc(Cc2cccc(C(F)(F)F)c2)s1)c1ccc2c(c1)OCCO2	15.6%
COc1ccc(C2C=C(c3ccc(OC)c(OC)c3)N=C3SC=C(C)N32)c(Br)c1 (centres undefined)	95.9%
CCN(CC)c1ccc(/C=N/NC(=O)c2ccc(S(N)(=O)=O)cc2)c(O)c1	-0.911% (active)
CC1(C)C2CC1C1(/C=N\Nc3ccccc3)C(C2)C(C#N)(C#N)C1(C#N)C#N (centres undefined)	94.8%
O=C1/C(=C/c2ccc([N+](=O)[O-])s2)Oc2ccc(Br)cc21	-40.2% (active)
COc1cc(/C=C2\CN(S(=O)(=O)c3ccc(C)cc3)C/C(=C\c3cc(CN4CCOCC4)c(O)c(OC)c3)C2=O)cc(CN2CCOCC2)c1O	-45.9% (active)
CN(C)C1CCN(Cc2ccc(NC(=O)c3cncc(C#Cc4cnc(N)c5ncccc45)c3)cc2C(F)(F)F)CC1	67%
CSC1=Nc2c(c(C)c(-c3ccccc3)n2CCCN2CCCCC2)C2=NC(=O)C[C@H](C)N12	-18.6% (active)
COCCN(C(=O)Cc1cccs1)C(C(=O)NCc1ccc(OC)cc1)c1ccc(C(C)C)cc1 (centres undefined)	90.7%
Nc1nc(N)c2c(n1)NC(c1ccccc1)CC(c1ccc(Nc3nc(NCCO)nc(Nc4ccc(Cl)cc4)n3)cc1)=N2 (centres undefined)	-70.1% (active)

From PubChem BioAssay (NCI)
